# Results published in ChEMBL document CHEMBL3988442, “University of Dundee, Small-Polar-MMV Screening Library” (2021).
# The whole screen tested about 66,000 compounds, of which about 960 (1.5%) showed an effect of 50% or more. The entries come from a sample that favours strong results as a whole.
# Test system: Trypanosoma brucei
# Test: Trypanosoma brucei 72 hour study
# Assay type: functional, organism-based
# Parameters: scale not given: in the data most compounds retested in dose-response had high values
smiles,measurement,setting,value
CN1CCN(C(=O)c2cc3sccc3n2Cc2ccccc2Cl)CC1,Percent Effect,"30.3 µM, […]",25.89%
CN1CCN(C(=O)c2cc3sccc3n2Cc2ccc(Cl)cc2)CC1,Percent Effect,"30.3 µM, […]",99.49%
CN1CCN(C(=O)c2cc3sccc3n2Cc2ccccc2)CC1,Percent Effect,"30.3 µM, […]",20.51%
CC1CCCN(Cc2c(C3CC3)n(CC(=O)N(C)C)c3ncccc23)C1.Cl (stereo not given),Percent Effect,"30.3 µM, […]",-32.63%
N#CCCN(CC1CCCO1)C(=O)c1ccsc1 (stereo not given),Percent Effect,"30.3 µM, […]",16.66%
same,Percent Effect,"10 mM, 10 mM as filed; unlikely as a test dose",-43.52%
O=C(CN(CC(O)c1ccc(F)cc1)C1CC1)NCc1cccs1 (stereo not given),Percent Effect,"30 µM, 30.03 µM",-22.68%
Cc1cnn(CC2CCCN2Cc2nc(C)c3ccccc3n2)c1 (stereo not given),Percent Effect,"30.3 µM, […]",99.14%
same,Percent Effect,"10 mM, 10 mM as filed; unlikely as a test dose",-68.59%
COc1ccc(C)cc1CN1CCCC1Cn1nc(C)nc1C (stereo not given),Percent Effect,"30 µM, 30.03 µM",103.3%
Cc1cnn(CC2CCCCN2Cc2nc(C)c3ccccc3n2)c1 (stereo not given),Percent Effect,"30.3 µM, […]",-8.505%
same,Percent Effect,"10 mM, 10 mM as filed; unlikely as a test dose",-58.92%
Cc1nc(C)n(CC2CCCN2Cc2nc(C)c3ccccc3n2)n1 (stereo not given),Percent Effect,10 µM,-1.729%
same,Percent Effect,"30.3 µM, […]",68.42%
COc1c(C)cnc(CN2CCCC2c2noc(C3CC3)n2)c1C (stereo not given),Percent Effect,"30 µM, 30.03 µM",-15.93%
COc1ccc(CN2CCCC2Cn2nc(C)nc2C)cc1F (stereo not given),Percent Effect,"30 µM, 30.03 µM",13.69%
Cc1nc(C)n(CC2CCCN2Cc2nc3ccccc3nc2C)n1 (stereo not given),Percent Effect,"30 µM, 30.03 µM",-3.332%
COc1ccc(F)cc1CN1CCCC1Cn1nc(C)nc1C (stereo not given),Percent Effect,10 µM,-21.11%
Cc1nc(C)n(CC2CCCN2Cc2nc(N)c3ccccc3n2)n1 (stereo not given),Percent Effect,"30 µM, 30.03 µM",-26.66%
Cc1cc(CN2CCCC2c2noc(C3CC3)n2)c2ccccc2n1 (stereo not given),Percent Effect,"30 µM, 30.03 µM",8.829%
Cc1nc(CN2CCCC2Cn2cccn2)nc2ccccc12 (stereo not given),Percent Effect,"30 µM, 30.03 µM",-97.44%
COc1ccc(C)cc1CN1CCCC1c1noc(C2CC2)n1 (stereo not given),Percent Effect,"30 µM, 30.03 µM",105.3%
CC(C)CC(=O)N1CCC2(CC1)COCCN2Cc1ccc(F)cc1.O=C(O)C(F)(F)F,Percent Effect,"30 µM, 30.03 µM",17.24%
COc1ccc(C[C@H]2CNCC[C@@H]2OC)cc1.O=C(O)C(F)(F)F,Percent Effect,"30.3 µM, […]",-9.891%
C[C@@H]1CN(S(C)(=O)=O)C[C@]12CCN(Cc1cccnc1)C2=O.O=C(O)C(F)(F)F,Percent Effect,"30.3 µM, […]",-31.63%
Cc1cc(Cl)c(C)c(S(=O)(=O)N2CCN(Cc3ccncc3)CC2)c1Cl,Percent Effect,"30 µM, 30.03 µM",-52.63%
CNC(=O)[C@@H]1CN(C(=O)C2CCC2)C[C@H]1c1ccnc(N2CCCC2)n1.Cl,Percent Effect,"30.3 µM, […]",8.722%
Cn1cc(CCC(=O)N2C[C@@H]3CC[C@H](C2)N(Cc2ccccn2)C3)cn1,Percent Effect,"30.3 µM, […]",7.516%
CC(C)c1cc(NC(=O)CN2CCCC2c2noc(C(C)C)n2)on1 (stereo not given),Percent Effect,10 µM,-43.85%
same,Percent Effect,"30.3 µM, […]",0.3759%
CN(C(=O)NCc1ccncc1)C1CCCN(c2ccccc2)C1=O (stereo not given),Percent Effect,10 µM,-27.33%
COCCN1CCC2(CC1)CC(c1cccnc1)CO2.O=C(O)C(F)(F)F (stereo not given),Percent Effect,"30.3 µM, […]",-48.93%
Cc1c(C)n2c(SCC(=O)N3CCCCC3)nnc2[nH]c1=O,Percent Effect,"30.3 µM, […]",-16.73%
Cl.O=C1CC2(CCCNC2)C(=O)N1Cc1cccc(Cl)c1 (stereo not given),Percent Effect,"30.3 µM, […]",2.467%
CCC(C)NC(=O)Cn1c(Nc2cc(C)cc(C)c2)nc(C)cc1=O (stereo not given),Percent Effect,"30 µM, 30.03 µM",-43.03%
Cc1ccc(NCc2cncc3c2CCN(Cc2ccccn2)C3)nn1.Cl.Cl,Percent Effect,"30.3 µM, […]",-48.05%
O=C(O)C(F)(F)F.O=C([C@H]1CC[C@@H]2[C@@H](CCN2Cc2nccs2)O1)N1CCOCC1,Percent Effect,"30.3 µM, […]",-77.67%
NC[C@H]1CC[C@H](C(NC(=O)C2CC2)c2ccccn2)CC1 (stereo not given in full),Percent Effect,"30.3 µM, […]",-27.22%
C/C(=C\c1ccccc1)CN1CCCC(c2nnc3n2CCNCC3)C1.Cl (stereo not given),Percent Effect,"30.3 µM, […]",-29.45%
O=C(O)C(F)(F)F.O=C(O)C(F)(F)F.O=C1CC(c2ccncc2)C2(CCN(Cc3ccc(F)cc3)CC2)N1 (stereo not given),Percent Effect,"30 µM, 30.03 µM",27.71%
Cc1ccc(CN2CCC[C@]3(C(=O)O)CN(CC4CC4)C[C@@H]3C2)s1.O=C(O)C(F)(F)F.O=C(O)C(F)(F)F,Percent Effect,"30.3 µM, […]",-73.23%
CCCn1c(C)c(CC(=O)NCCC(N)=O)c2c1CC(C)(C)CC2=O,Percent Effect,"30 µM, 30.03 µM",-41.08%
Cc1nc(NC(=O)c2ccc(-n3ncc(C#N)c3N)cc2)sc1C,Percent Effect,10 µM,-25.11%
Nc1nc(CN2CCCC2Cn2cncn2)nc2ccccc12 (stereo not given),Percent Effect,10 µM,-61.59%
Cc1cnn(CC2CCCN2Cc2nc(N)c3ccccc3n2)c1 (stereo not given),Percent Effect,"30.3 µM, […]",51.47%
same,Percent Effect,"10 mM, 10 mM as filed; unlikely as a test dose",-16.65%
Cc1cnn(CC2CCCCN2Cc2nc(N)c3ccccc3n2)c1 (stereo not given),Percent Effect,"30 µM, 30.03 µM",14.94%
COCCN1CCn2cc(CNC(=O)c3cnn(C)c3)nc2C1.O=C(O)C(F)(F)F,Percent Effect,"30 µM, 30.03 µM",-33.8%
CC(C)CN1C[C@H]2C[C@H](C(=O)NC3CCC3)[C@@H](C1)O2.O=C(O)C(F)(F)F,Percent Effect,"30.3 µM, […]",-44.07%
Clc1cccc(-c2cccc(N3CCC(NC4CCOCC4)CC3)c2)c1,Percent Effect,"30 µM, 30.03 µM",100.7%
COc1cccc(-c2cccc(N3CCC(N[C@@H]4CCOC4)CC3)c2)c1,Percent Effect,"30 µM, 30.03 µM",9.147%
Cc1ccc(-c2cccc(N3CCC(NC4CCOCC4)CC3)c2)cc1,Percent Effect,"30 µM, 30.03 µM",8.614%
COC(=O)c1ccc(CNCc2ccn(C)n2)cc1,Percent Effect,"30.3 µM, […]",-7.529%
O=C(O)C(F)(F)F.O=C(O)C(F)(F)F.O=C1CCC2(CCN(Cc3ccc(F)cc3)CC2)N1CCN1CCCC1,Percent Effect,"30.3 µM, […]",-27.18%
Cc1nccc(-c2cccc(NCC(=O)N3CCc4sccc4C3)c2)n1,Percent Effect,"30 µM, 30.03 µM",51.17%
Cc1nccc(-c2cccc(NCC(=O)N3CCCC(C)C3)c2)n1 (stereo not given),Percent Effect,"30.3 µM, […]",89.85%
Cc1nccc(-c2cccc(NCC(=O)N3CCOCC3)c2)n1,Percent Effect,"30.3 µM, […]",18.69%
Cc1nccc(-c2cccc(NCC(=O)N3CCOC(C)C3)c2)n1 (stereo not given),Percent Effect,"30.3 µM, […]",18.9%
Cc1nccc(-c2cccc(NCC(=O)N3CCNC(=O)C3)c2)n1,Percent Effect,"30.3 µM, […]",13.04%
Cc1nccc(-c2cccc(NCC(=O)N3CCCCCCC3)c2)n1,Percent Effect,"30 µM, 30.03 µM",-43.47%
COc1cc(CNCC2CN(C3CC3)CCO2)cc(OC)c1.Cl (stereo not given),Percent Effect,"30 µM, 30.03 µM",10.22%
CC(C)CN1CCN(C(=O)c2ccncc2F)Cc2cccnc21.O=C(O)C(F)(F)F.O=C(O)C(F)(F)F,Percent Effect,"30 µM, 30.03 µM",-15.43%
NC1C=C(C(F)(F)F)NC=C1c1ccc(Cl)cc1 (stereo not given),Percent Effect,"30.3 µM, […]",-11.05%
COc1ccccc1N1CCC(CNCc2cccc(OC)c2OC)C1 (stereo not given),Percent Effect,"30 µM, 30.03 µM",106.6%
COc1cccc(N2CCC(CNCc3cccc(C#N)c3)C2)c1 (stereo not given),Percent Effect,"30.3 µM, […]",77.75%
same,Percent Effect,"10 mM, 10 mM as filed; unlikely as a test dose",-19.99%
COc1cccc(N2CCC(CNC(=O)NCc3ccco3)C2)c1 (stereo not given),Percent Effect,"30 µM, 30.03 µM",0.1518%
COc1ccccc1N1CCC(CNCc2ccc(C#N)cc2)C1 (stereo not given),Percent Effect,"30.3 µM, […]",92.2%
same,Percent Effect,"10 mM, 10 mM as filed; unlikely as a test dose",66.86%
COc1ccccc1N1CCC(CNCc2cccc(C#N)c2)C1 (stereo not given),Percent Effect,"30 µM, 30.03 µM",38.86%
COc1ccc(CNCC2CCN(c3ccccc3OC)C2)cc1O (stereo not given),Percent Effect,"30.3 µM, […]",47.62%
same,Percent Effect,"10 mM, 10 mM as filed; unlikely as a test dose",-24.56%
COc1ccccc1N1CCC(CNCc2cccc(O)c2)C1 (stereo not given),Percent Effect,"30 µM, 30.03 µM",-1.533%
COc1cccc(CNCC2CCN(CC(C)O)CC2)c1OC (stereo not given),Percent Effect,10 µM,-41.05%
COc1cccc(N2CCC(CNc3cc(C)nc4ncnn34)C2)c1 (stereo not given),Percent Effect,"30.3 µM, […]",-742.4%
